In PubChem BioAssay AID1508622 (National Center for Advancing Translational Sciences (NCATS), 2021) one finds Potency data, which are given here for 23 compounds.

Activity calls are given as the source filed them. Where a call stands in place of a potency, no number is given. The call rests on the fitted dose curve; in most records, active means well fitted activation curve with a large enough effect; inconclusive means small, poorly fitted or top-dose-only effect; inactive means no such curve, though single readings can be large or run the other way.
Potency means the concentration at half of the fitted maximal effect.

A short description of the experiment: Confirmatory qHTS for Identification of Small Molecule Activators of Huntingtin-Antisense Promoter Activity. The note with it: HEK293 HTT-AS promoter firefly luciferase reporter, 24 h; series mostly up to 57.5 µM. In outline:
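HEK293 luciferase reporter cells, 2,500/well, cultured 24 h, then exposed to compounds at up to 57.5 uM final for 24 h at 37C. Firefly luciferase luminescence read; normalized to vehicle (0%) and zero RLU (-100%).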
A general note: In qHTS, concentration-response curves come from the screen itself.
In the case of `Cc1ccc(Cl)cc1N(C)C(=O)C1CCCN(c2ncnc3onc(-c4ccc(F)cc4)c23)C1` (stereo not drawn), the Potency result is “inactive”.
Turning to `COc1ccc(NC(=O)c2ccc(-c3nc(CSc4ccccc4)c(C)o3)cc2)cc1OC`, the Potency result is “inactive”.
The same measure for `CSc1ccc(CCNC(=O)c2ccc(CS(=O)(=O)c3ccc(Br)cc3)o2)cc1`: “inactive”; for `CCc1ccc(C2CC(=O)Nc3c2c(C)nn3-c2nc(C)cc(C)n2)cc1` (stereo not drawn): “inactive”; for `Cc1ccc(Nc2cc(C(=O)NC3CCCC3)c3ccccc3n2)cc1C`: “inactive”.
Under `CCCCOC(=O)c1ccc(NC(=O)c2sc3nc(C)cc(C)c3c2N)cc1` stands “inactive”; under `CCOC(=O)C1CCN(C(=O)Cn2c(-c3cccs3)cc3cc(Cl)ccc32)CC1`, “inactive”; under `CCOc1cccc(NC(=O)c2ccc(F)c(S(=O)(=O)N(CC)c3cccc(C)c3)c2)c1`, “inactive”.
Under `Cc1ccc(SCc2nc(-c3ccc(C(=O)NCC(C)c4ccccc4)cc3)oc2C)cc1` (stereo not drawn) stands “inactive”; under `Cc1cccc(OCC(=O)Nc2ccc3c(c2)N(C)C(=O)c2ccccc2S3)c1`, “inactive”; under `CC(=O)N1CCCc2cc(S(=O)(=O)N3CCN(c4ccccc4F)CC3)ccc21`, “inactive”.
With `CC(=O)N1CCCc2cc(S(=O)(=O)N(C)CC(=O)Nc3ccc(F)cc3Cl)ccc21`, the Potency entry is “inactive”.
On to `Fc1ccc(N2CCN(c3ncnc4c3nc3n4CCCCC3)CC2)cc1`, for which the Potency entry was “inactive”.
`Cn1c(=O)c2sccc2n2c(CCCC(=O)Nc3ccc(Oc4ccc(Cl)cc4)cc3)nnc12`: the Potency result is “inactive”.
The same measure for `CCOc1ccc(S(=O)(=O)N(C(=O)c2ccncc2)c2ccc3oc(C)c(C(=O)OC)c3c2)cc1`: “inactive”; for `Clc1ccc(N2CCN(c3ncnc4c3nc3n4CCCC3)CC2)cc1`: “inactive”; for `Cc1ccc(C(=O)N2CCc3cc(CNC(=O)CSc4ccccc4)ccc32)cc1`: “inactive”.
Under `COc1cc(NC(=O)c2cnc3c(-c4ccc(F)cc4)c(C)nn3c2C)cc(OC)c1` stands “inactive”.
Under `Cc1ccc(NC(=O)C2CCCN2S(=O)(=O)c2ccc3c(c2)CCCC(=O)N3)cc1C` (stereo not drawn) stands “inactive”; under `CCOc1ccc(C(=O)Nc2ccc3c(c2)CCCN3S(=O)(=O)c2ccc(C)cc2)cc1`, “inactive”; under `Cn1c(Oc2ccc(F)cc2)nc2c1c(=O)n(Cc1ccccc1Cl)c(=O)n2C`, “inactive”.
As for `CCCOc1ccc(C2c3c(-c4ccccc4O)n[nH]c3C(=O)N2CCCOCC)cc1OCC` (stereo not drawn), the Potency result was “inactive”.
Under `O=C(NCc1ccccc1)c1cc2ccc3cccnc3c2[nH]1` stands 2.13 µM (active).
